Measurements from PubChem BioAssay (Tox21).
Inconclusive results are not listed. Entries that show only a call come without a potency. Unmarked numbers belong to inactive results. Activity calls are given as the source filed them. Unless noted, calls follow the shape of the dose curve; as a rule, active = well fitted curve in the direction sought with a large enough effect in the repeat runs; inconclusive = weak or mixed curves; inactive = no such curve, though single readings can be large; an effect the other way counts as inactive or inconclusive.

What was measured:
[1] = qHTS assay to identify small molecule antagonists of the thyroid receptor (TR) signaling pathway - cell viability counter screen (AID 743064); also: nearly all actives have a fitted effect of over 50% in size; also: potency is read from the fitted curve at half-maximal effect
Outline: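 GH3.TRE-Luc rat pituitary cells carrying a TRE-luciferase reporter were treated with compound plus 1 nM T3 (final) for 23.5 h at 37 °C. Viability was then read in the same wells by CellTiter-Fluor fluorescence after a further 30 min.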

[2] = qHTS assay to identify small molecule antagonists of the thyroid receptor (TR) signaling pathway (AID 743065); also: nearly all actives have a fitted effect of over 55% in size; also: potency is read from the fitted curve at half-maximal effect
Outline: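 Antagonism measured as loss of luciferase signal in GH3 cells stably carrying a TRE-luciferase reporter, co-treated with compound and T3 (1 nM final) for 23.5 h at 37 C. Viability was read in the same well by CellTiter-Fluor.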

[3] = system: thyroid hormone receptor (rat, GH3 cells); experiment: qHTS assay to identify small molecule agonists of the thyroid receptor (TR) signaling pathway (AID 743066; calls by dose curve; also: potency is read from the fitted curve at half-maximal effect)
[4] = qHTS assay to identify small molecule antagonists of the estrogen receptor alpha (ER-alpha) signaling pathway - cell viability counter screen (AID 743074; calls by dose curve;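 also: HEK293 cells carrying ER-alpha-UAS-bla reporter stimulated with 17beta-estradiol; nearly all actives have a fitted effect of over 45% in size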; also: potency is read from the fitted curve at half-maximal effect)
[5] = qHTS assay to identify small molecule antagonists of the estrogen receptor alpha (ER-alpha) signaling pathway using the BG1 cell line - cell viability counter screen (AID 743081);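 also: compound given together with 17beta-estradiol as the ER stimulus; nearly all actives have a fitted effect of over 45% in size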; also: potency is read from the fitted curve at half-maximal effect
Aromatase (Homo sapiens) = Aromatase (Homo sapiens) (UniProt P11511); experiment: qHTS assay to identify aromatase inhibitors (AID 743083); also: nearly all actives have a fitted effect of over 55% in size; also: potency is read from the fitted curve at half-maximal effect
[6] = qHTS assay to identify aromatase inhibitors - cell viability counter screen (AID 743084);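 also: cells stimulated with testosterone during compound exposure; nearly all actives have a fitted effect of over 55% in size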; also: potency is read from the fitted curve at half-maximal effect
[7] = target: Aryl hydrocarbon receptor (Homo sapiens) (UniProt P35869); experiment: qHTS assay to identify small molecule that activate the aryl hydrocarbon receptor (AhR) signaling pathway (AID 743085);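 also: HG2L7.5c1 human HepG2 liver cells with stably integrated DRE-driven firefly reporter; nearly all actives have a fitted effect of over 15% in size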
Outline: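 HepG2 cells (HG2L7.5c1) stably carrying a firefly luciferase reporter driven by 20 dioxin responsive elements were exposed to compound for 24 h at 37C after a 5 h settling period; luminescence rise (ONE-Glo) indicated activation.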

[8] = qHTS assay to identify small molecule that activate the aryl hydrocarbon receptor (AhR) signaling pathway - cell viability counter screen (AID 743086); also: nearly all actives have a fitted effect of over 45% in size; also: potency is read from the fitted curve at half-maximal effect
Outline: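 Cytotoxicity counter screen: CellTiter-Fluor signal (30 min, 37 C) in 4000 HepG2 cells/well carrying the DRE-luciferase reporter, following 24 h compound exposure at 37 C.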

[9] = target: Peroxisome proliferator-activated receptor gamma (Homo sapiens) (UniProt P37231); experiment: qHTS assay to identify small molecule agonists of the peroxisome proliferator-activated receptor gamma (PPARg) signaling pathway (AID 743094; active = well fitted activation curve with a large enough effect in the signal ratio in the repeat runs, not every such curve was filed as active; the % refers to the signal ratio)
Outline: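 Cells from the PPARg UAS-bla HEK293H line are plated and incubated 5 h at 37C. Compounds in DMSO are pinned in and left 17 h at 37C. LiveBLAzer B/G substrate is then added for 1 h at room temperature before fluorescence is measured.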

[10] = qHTS assay to identify small molecule antagonists of the peroxisome proliferator-activated receptor gamma (PPARg) signaling pathway - cell viability counter screen (AID 743194); also: nearly all actives have a fitted effect of over 55% in size; also: potency is read from the fitted curve at half-maximal effect
Outline: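 Viability was measured as CellTiter-Glo luminescence in GeneBLAzer PPARg UAS-bla HEK293H cells. These cells had been exposed 17 h at 37 C to compounds together with rosiglitazone at 50 nM final, with the beta-lactamase readout taken in the same wells.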

[11] = qHTS assay for small molecule agonists of the antioxidant response element (ARE) signaling pathway (AID 743202; active = well fitted activation curve with a large enough effect in the signal ratio in the repeat runs, not every such curve was filed as active; the % refers to the signal ratio)
Outline: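 After 16 hours of compound treatment at 37 C, HepG2 cells with a stably integrated ARE-driven beta-lactamase reporter were loaded 2 hours at room temperature with LiveBLAzer B/G FRET substrate and fluorescence intensity measured.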

[12] = qHTS assay for small molecule agonists of the antioxidant response element (ARE) signaling pathway - cell viability counter screen (AID 743203; calls by dose curve; also: nearly all actives have a fitted effect of over 55% in size; also: potency is read from the fitted curve at half-maximal effect)
Outline: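 Cytotoxicity was tested in parallel with the ARE reporter screen. ARE-bla HepG2 cells were exposed to compounds for 16 hrs, and viability was taken from CellTiter-Glo luminescence.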

[13] = qHTS assay for small molecule activators of the heat shock response signaling pathway - cell viability counter screen (AID 743209); also: nearly all actives have a fitted effect of over 50% in size; also: potency is read from the fitted curve at half-maximal effect
Outline: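 Cytotoxicity counter screen run in parallel with the HSE beta-lactamase reporter, using the same wells. HeLa HSE-bla cells received compound for 5 h at 37 C; ATP-based CellTiter-Glo luminescence was measured after 30 min at room temperature.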

[14] = qHTS assay for small molecule activators of the heat shock response signaling pathway (AID 743210; active = well fitted activation curve with a large enough effect in the signal ratio in the repeat runs, with a control signal flat, not every such curve was filed as active; the % refers to the signal ratio)
Outline: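 Compound exposure lasted 5 h at 37 C in HeLa cells carrying a heat-shock-element-driven beta-lactamase reporter. Read-out: fluorescence intensity after 2.5 h room-temperature loading with LiveBLAzer B/G FRET substrate.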

[15] = target: Estrogen receptor (Homo sapiens) (UniProt P03372); experiment: qHTS assay to identify small molecule antagonists of the estrogen receptor alpha (ER-alpha) signaling pathway (AID 743069; active = well fitted curve in the direction sought with a large enough effect in the signal ratio in the repeat runs, not every such curve was filed as active; the % refers to the signal ratio)
Outline: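 Antagonist mode: compounds in DMSO were co-added with 17beta-estradiol to ER-alpha-bla HEK293 cells (2% charcoal-stripped serum) and left 18 h at 37C. Reporter inhibition was measured as FRET fluorescence after 2 h LiveBLAzer substrate at room temperature.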

[16] = target: Estrogen receptor (Homo sapiens) (UniProt P03372); experiment: qHTS assay to identify small molecule agonists of the estrogen receptor alpha (ER-alpha) signaling pathway (AID 743075; calls by dose curve;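 also: HEK293 GripTite cells with ER-alpha and UAS-driven beta-lactamase reporter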); details: HEK293 ER-alpha-UAS-bla, beta-lactamase FRET ratio, 18 h; activation: at 70.1 µM (top of the series)
[17] = target: Estrogen receptor (Homo sapiens) (UniProt P03372); experiment: qHTS assay to identify small molecule agonists of the estrogen receptor alpha (ER-alpha) signaling pathway using the BG1 cell line (AID 743079); details: BG1Luc4E2 cells, ERE-luciferase agonist, 22 h; at 70.3 µM (top of the series); also: nearly all actives have a fitted effect of over 20% in size
[18] = qHTS assay to identify small molecule antagonists of the estrogen receptor alpha (ER-alpha) signaling pathway using the BG1 cell line (AID 743080; calls by dose curve;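 also: BG1 cells stimulated with 17beta-estradiol alongside compound; nearly all actives have a fitted effect of over 25% in size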)
Outline: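 BG1-Luc-4E2 cells (endogenous full-length ER-alpha, 4xERE luciferase) hormone-starved 5 days in charcoal-stripped FBS, plated 4,000/well for 24 h, then compound plus 17beta-estradiol for 21.5 h at 37 C; ONE-Glo luminescence read.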

[19] = target: Peroxisome proliferator-activated receptor gamma (Homo sapiens) (UniProt P37231); experiment: qHTS assay to identify small molecule antagonists of the peroxisome proliferator-activated receptor gamma (PPARg) signaling pathway (AID 743191; calls by dose curve; also: potency is read from the fitted curve at half-maximal effect; nearly all actives have a fitted effect of over 30% in size)
Outline: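 Beta-lactamase reporter under UAS control in HEK293H PPARg-bla cells; compound treatment 17 h at 37C. Read-out: fluorescence intensity after 1 h room-temperature incubation with LiveBLAzer B/G FRET substrate.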

Sequence of Aryl hydrocarbon receptor (Homo sapiens) (P35869 whole entry, looked up): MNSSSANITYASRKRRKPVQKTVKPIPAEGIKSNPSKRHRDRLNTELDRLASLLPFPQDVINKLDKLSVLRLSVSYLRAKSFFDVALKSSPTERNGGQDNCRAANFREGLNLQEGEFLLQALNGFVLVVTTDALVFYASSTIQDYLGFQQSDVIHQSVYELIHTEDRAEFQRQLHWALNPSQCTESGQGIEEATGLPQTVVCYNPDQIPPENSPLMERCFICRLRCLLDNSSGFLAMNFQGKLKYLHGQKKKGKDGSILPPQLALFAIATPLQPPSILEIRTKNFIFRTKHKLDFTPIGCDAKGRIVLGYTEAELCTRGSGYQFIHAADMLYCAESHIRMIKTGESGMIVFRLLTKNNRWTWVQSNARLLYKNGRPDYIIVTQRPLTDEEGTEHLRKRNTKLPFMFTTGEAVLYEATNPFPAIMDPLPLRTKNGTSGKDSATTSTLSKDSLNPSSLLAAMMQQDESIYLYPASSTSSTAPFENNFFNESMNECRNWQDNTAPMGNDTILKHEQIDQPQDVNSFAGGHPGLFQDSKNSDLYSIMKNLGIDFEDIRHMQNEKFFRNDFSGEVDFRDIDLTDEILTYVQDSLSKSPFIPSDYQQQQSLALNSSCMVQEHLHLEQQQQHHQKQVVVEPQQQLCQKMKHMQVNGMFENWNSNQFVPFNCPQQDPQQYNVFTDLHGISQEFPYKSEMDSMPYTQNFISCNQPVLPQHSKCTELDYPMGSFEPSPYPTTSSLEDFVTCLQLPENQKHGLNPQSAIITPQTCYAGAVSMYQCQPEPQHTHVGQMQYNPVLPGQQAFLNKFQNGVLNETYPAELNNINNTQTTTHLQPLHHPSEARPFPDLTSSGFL
Sequence of Peroxisome proliferator-activated receptor gamma (Homo sapiens) (P37231 whole entry, looked up): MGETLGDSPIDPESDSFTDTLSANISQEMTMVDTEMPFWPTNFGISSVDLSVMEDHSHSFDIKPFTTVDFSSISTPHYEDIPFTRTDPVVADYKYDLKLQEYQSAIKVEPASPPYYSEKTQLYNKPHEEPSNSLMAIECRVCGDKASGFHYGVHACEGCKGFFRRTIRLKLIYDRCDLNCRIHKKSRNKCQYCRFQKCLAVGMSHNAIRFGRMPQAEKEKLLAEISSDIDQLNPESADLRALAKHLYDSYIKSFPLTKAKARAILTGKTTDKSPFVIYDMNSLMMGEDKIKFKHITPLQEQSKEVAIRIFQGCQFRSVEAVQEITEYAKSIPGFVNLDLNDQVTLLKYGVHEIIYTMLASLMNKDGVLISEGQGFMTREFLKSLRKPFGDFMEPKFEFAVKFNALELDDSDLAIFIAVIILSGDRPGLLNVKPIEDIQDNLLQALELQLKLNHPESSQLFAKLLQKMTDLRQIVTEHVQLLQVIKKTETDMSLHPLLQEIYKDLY
Sequence of Aromatase (Homo sapiens) (P11511 whole entry, looked up): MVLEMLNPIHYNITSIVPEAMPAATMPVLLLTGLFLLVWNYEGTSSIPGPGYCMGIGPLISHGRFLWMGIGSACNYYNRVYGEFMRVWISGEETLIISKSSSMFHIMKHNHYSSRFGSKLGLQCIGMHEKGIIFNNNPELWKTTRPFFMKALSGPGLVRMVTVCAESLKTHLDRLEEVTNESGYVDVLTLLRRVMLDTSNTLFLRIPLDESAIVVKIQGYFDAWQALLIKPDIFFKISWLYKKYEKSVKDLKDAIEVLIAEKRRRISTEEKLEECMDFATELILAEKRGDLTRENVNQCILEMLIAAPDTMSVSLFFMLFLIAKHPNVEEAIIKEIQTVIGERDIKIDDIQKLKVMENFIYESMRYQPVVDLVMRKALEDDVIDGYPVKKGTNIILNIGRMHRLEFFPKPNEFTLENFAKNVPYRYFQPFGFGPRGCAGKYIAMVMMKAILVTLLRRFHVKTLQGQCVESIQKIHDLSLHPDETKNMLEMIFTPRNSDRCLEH
Sequence of Estrogen receptor (Homo sapiens) (P03372 whole entry, looked up): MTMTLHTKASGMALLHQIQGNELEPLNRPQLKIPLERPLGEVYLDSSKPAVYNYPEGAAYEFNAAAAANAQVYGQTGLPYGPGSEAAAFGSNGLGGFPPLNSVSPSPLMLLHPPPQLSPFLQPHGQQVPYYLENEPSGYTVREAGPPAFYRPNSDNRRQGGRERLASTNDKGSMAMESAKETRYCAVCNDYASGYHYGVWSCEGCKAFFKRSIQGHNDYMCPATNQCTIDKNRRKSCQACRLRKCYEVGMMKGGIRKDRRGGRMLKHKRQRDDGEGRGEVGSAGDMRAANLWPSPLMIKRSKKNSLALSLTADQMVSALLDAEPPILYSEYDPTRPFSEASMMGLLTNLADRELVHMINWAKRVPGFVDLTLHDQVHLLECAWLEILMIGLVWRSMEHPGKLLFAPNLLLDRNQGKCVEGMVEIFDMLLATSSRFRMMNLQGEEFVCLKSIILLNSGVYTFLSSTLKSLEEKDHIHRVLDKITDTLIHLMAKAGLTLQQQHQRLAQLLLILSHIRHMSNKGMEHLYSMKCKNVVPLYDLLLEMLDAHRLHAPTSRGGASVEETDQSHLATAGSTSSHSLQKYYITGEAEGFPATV

| SMILES | Potency [1] | Potency [2] | Potency [3] | Potency [4] | Potency [5] | Potency (Aromatase (Homo sapiens)) | Potency [6] | Potency [7] | Potency [8] | Potency [9] | Potency [10] | Potency [11] | Potency [12] | Potency [13] | Potency [14] | Potency [15] | Potency [16] | activation [17] [%] | Potency [18] | Potency [19] |
| --- | --- | --- | --- | --- | --- | --- | --- | --- | --- | --- | --- | --- | --- | --- | --- | --- | --- | --- | --- | --- |
| CCCCCCCCCCC=O | inactive | inactive | inactive | inactive | inactive | inactive | inactive | inactive | inactive | inactive | inactive | inactive | inactive | inactive | inactive | – | – | – | – | – |
| COCCCC/C(=N\OCCN)c1ccc(C(F)(F)F)cc1 | 13.3 µM (active) | 11.9 µM (active) | – | – | inactive | 21.1 µM (active) | inactive | inactive | – | – | inactive | – | inactive | inactive | inactive | inactive | inactive | -27 | inactive | – |
| CC(C)(C)CC(C)(C)c1ccc(O)c(Cc2ccc(Cl)cc2Cl)c1 | 6.68 µM (active) | 6.68 µM (active) | 2.11 µM (active) | 23.9 µM (active) | – | inactive | inactive | – | – | – | – | – | 13.3 µM (active) | 23.7 µM (active) | – | – | – | – | – | – |
| C=CC(=O)OCCn1c(=O)n(CCOC(=O)C=C)c(=O)n(CCOC(=O)C=C)c1=O | 5.45 µM (active) | 4.86 µM (active) | inactive | – | 54.5 µM (active) | 13.7 µM (active) | 13.7 µM (active) | inactive | 38.6 µM (active) | – | – | – | 54.5 µM (active) | 13.8 µM (active) | – | – | – | – | – | – |
| CCCCCCCCn1sc(Cl)c(Cl)c1=O | 27.3 µM (active) | 27.3 µM (active) | inactive | – | – | 4.86 µM (active) | 5.45 µM (active) | inactive | – | inactive | – | – | 4.33 µM (active) | – | – | – | inactive | – | – | 49 µM (active) |
| CCCCN(CCCC)c1ccc(C(=O)c2ccccc2C(=O)O)c(O)c1 | 55 µM (active) | 55 µM (active) | inactive | 49.4 µM (active) | inactive | inactive | inactive | inactive | – | – | – | – | – | 62.2 µM (active) | – | – | – | – | – | – |
| CN1CCN(CCC(=O)N2c3ccccc3Sc3ccc(C(F)(F)F)cc32)CC1 | 11.9 µM (active) | 26.6 µM (active) | – | – | – | inactive | inactive | inactive | – | inactive | 33.5 µM (active) | – | 29.8 µM (active) | inactive | inactive | inactive | inactive | -0.0617 | inactive | – |
| C/C=C(\C)C(=O)OCc1ccccc1 | inactive | inactive | inactive | inactive | inactive | inactive | inactive | inactive | inactive | inactive | inactive | inactive | inactive | – | – | – | – | – | – | – |
| CC/C(=C(\c1ccc(O)cc1)c1ccc(OCCN(C)C)cc1)c1ccccc1 | 5.46 µM (active) | 12.2 µM (active) | inactive | 39 µM (active) | 68.7 µM (active) | 0.0217 µM (active) | 48.7 µM (active) | inactive | 54.6 µM (active) | – | 17.4 µM (active) | – | – | 27.6 µM (active) | – | – | – | – | – | – |
